From the supplement of paper PMC8728848 come the findings set out here.

Test in all cases: glycan array binding signal (z-score within array); higher = stronger binding
The subject of assay [1] is Gal(b1-4)GlcNAc(b1-3)Gal(b1-4)GlcNAc(b1-3)Gal(b1-4)GlcNAc(b1-3)Gal(b1-4)GlcNAc(b1-2)Man(a1-3)[Gal(b1-4)GlcNAc(b1-3)Gal(b1-4)GlcNAc(b1-3)Gal(b1-4)GlcNAc(b1-3)Gal(b1-4)GlcNAc(b1-2)Man(a1-6)]Man(b1-4)GlcNAc(b1-4)[Fuc(a1-6)]GlcNAc. To be noted: glycan notation: IUPAC condensed, linker removed; mutation: R125K. The method in brief: (§1)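 From the Consortium for Functional Glycomics database, 3228 arrays were curated, keeping only those whose protein sequence was available. Binding is given as a within-array Z-score averaged across arrays sharing a protein sequence and across linkers. Negative Z-scores can be read as non-binding.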

Assay [2] deals with Gal(b1-4)GlcNAc(b1-3)Gal(b1-4)GlcNAc(b1-3)Gal(b1-4)GlcNAc(b1-3)Gal(b1-4)GlcNAc(b1-3)Gal(b1-4)GlcNAc(b1-2)Man(a1-3)[Gal(b1-4)GlcNAc(b1-3)Gal(b1-4)GlcNAc(b1-3)Gal(b1-4)GlcNAc(b1-3)Gal(b1-4)GlcNAc(b1-3)Gal(b1-4)GlcNAc(b1-2)Man(a1-6)]Man(b1-4)GlcNAc(b1-4)GlcNAc. To be noted: glycan notation: IUPAC condensed, linker removed. The method in brief:
as §1

Assay [3] relates to Gal(b1-4)GlcNAc(b1-3)Gal(b1-4)GlcNAc(b1-3)[Gal(b1-4)GlcNAc(b1-3)Gal(b1-4)GlcNAc(b1-6)]GalNAc. To be noted: glycan notation: IUPAC condensed, linker removed. The method in brief:
as §1

The test system of assay [4] is Gal(b1-4)GlcNAc(b1-3)Gal(b1-4)Glc. To be noted: glycan notation: IUPAC condensed, linker removed. The method in brief: as §1
Assay [5] deals with Gal(b1-4)GlcNAc(b1-3)[GlcNAc(b1-6)]Gal(b1-4)GlcNAc. The settings on record: glycan notation: IUPAC condensed, linker removed. The method, boiled down:
as §1

Assay [6] deals with Gal(b1-4)GlcNAc(b1-6)[Gal(b1-3)]GalNAc. The settings on record: glycan notation: IUPAC condensed, linker removed. The method, boiled down: as §1
A further assay deals with Gal(b1-6)Gal. To be noted: glycan notation: IUPAC condensed, linker removed. The method in brief:
as §1

The subject of a further assay is Gal3S(b1-3)GalNAc. To be noted: glycan notation: IUPAC condensed, linker removed. The method, boiled down: as §1
For assay [7], the system named is Gal(b1-4)GlcNAc(b1-6)Gal(b1-4)GlcNAc. The settings on record: glycan notation: IUPAC condensed, linker removed. The method, boiled down: as §1
In another assay the test system is Gal(b1-4)GlcNAc. To be noted: glycan notation: IUPAC condensed, linker removed. The method in brief:
as §1

Another assay relates to Gal3S(b1-4)GlcNAc6S. To be noted: glycan notation: IUPAC condensed, linker removed. The method in brief:
as §1

A further assay has as its system Gal3S(b1-4)GlcNAc. To be noted: glycan notation: IUPAC condensed, linker removed. The method, boiled down: as §1
Assay [8] deals with Gal(b1-4)GlcNAc(b1-3)[Gal(b1-4)GlcNAc(b1-6)]Gal(b1-4)GlcNAc. The settings on record: glycan notation: IUPAC condensed, linker removed. The method, boiled down: as §1
Assay [9] relates to Gal(b1-4)GlcNAc(b1-3)Gal(b1-4)[Fuc(a1-3)]GlcNAc(b1-3)Gal(b1-4)[Fuc(a1-3)]GlcNAc. The settings on record: glycan notation: IUPAC condensed, linker removed. The method in brief: as §1
The next assay concerns Gal(b1-4)Glc. The settings on record: glycan notation: IUPAC condensed, linker removed. The method, boiled down: as §1
Assay [10] concerns Gal(b1-4)GlcNAc(b1-6)GalNAc. The settings on record: glycan notation: IUPAC condensed, linker removed. The method in brief:
as §1

In assay [11] the test system is Gal3S(b1-3)[Fuc(a1-4)]GlcNAc. To be noted: glycan notation: IUPAC condensed, linker removed. The method in brief:
as §1

For assay [12], the system named is Gal(b1-4)GlcNAc(b1-3)GalNAc. To be noted: glycan notation: IUPAC condensed, linker removed. The method in brief: as §1
The test system of a further assay is Gal3S(b1-3)GlcNAc. The settings on record: glycan notation: IUPAC condensed, linker removed. The method in brief:
as §1

For assay [13], the system named is Gal(b1-4)GlcNAc(b1-3)Gal(b1-4)GlcNAc. To be noted: glycan notation: IUPAC condensed, linker removed. The method in brief:
as §1

The entries come from a sample that favours the strongest signals as a whole.

Sequence of PILRa (Mus musculus), Q2YSF3 (Q2YSF3 entry or part of it): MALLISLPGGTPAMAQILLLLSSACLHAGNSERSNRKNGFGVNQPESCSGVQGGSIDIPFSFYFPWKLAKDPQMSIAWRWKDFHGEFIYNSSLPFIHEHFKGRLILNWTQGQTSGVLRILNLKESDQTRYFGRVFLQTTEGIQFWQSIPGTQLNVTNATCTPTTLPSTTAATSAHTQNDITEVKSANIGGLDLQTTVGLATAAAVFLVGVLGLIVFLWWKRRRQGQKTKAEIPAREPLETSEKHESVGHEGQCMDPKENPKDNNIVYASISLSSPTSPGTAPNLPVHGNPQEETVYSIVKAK
Sequence of CHI3L1 (Homo sapiens), P36222 (P36222 whole entry): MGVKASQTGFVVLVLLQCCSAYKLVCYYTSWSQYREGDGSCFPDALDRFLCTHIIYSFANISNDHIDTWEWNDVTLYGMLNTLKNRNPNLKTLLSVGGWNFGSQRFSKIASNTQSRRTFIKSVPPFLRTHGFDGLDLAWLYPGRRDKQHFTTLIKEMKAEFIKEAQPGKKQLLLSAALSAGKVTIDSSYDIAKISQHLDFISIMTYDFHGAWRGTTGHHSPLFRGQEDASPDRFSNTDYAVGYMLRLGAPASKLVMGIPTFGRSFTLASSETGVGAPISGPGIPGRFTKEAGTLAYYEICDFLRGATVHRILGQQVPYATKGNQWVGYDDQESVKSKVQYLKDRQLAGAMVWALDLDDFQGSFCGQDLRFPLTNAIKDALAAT
Sequence of Neurocan (Homo sapiens), O14594 (O14594 other isoform, or with tags, fused parts or gaps): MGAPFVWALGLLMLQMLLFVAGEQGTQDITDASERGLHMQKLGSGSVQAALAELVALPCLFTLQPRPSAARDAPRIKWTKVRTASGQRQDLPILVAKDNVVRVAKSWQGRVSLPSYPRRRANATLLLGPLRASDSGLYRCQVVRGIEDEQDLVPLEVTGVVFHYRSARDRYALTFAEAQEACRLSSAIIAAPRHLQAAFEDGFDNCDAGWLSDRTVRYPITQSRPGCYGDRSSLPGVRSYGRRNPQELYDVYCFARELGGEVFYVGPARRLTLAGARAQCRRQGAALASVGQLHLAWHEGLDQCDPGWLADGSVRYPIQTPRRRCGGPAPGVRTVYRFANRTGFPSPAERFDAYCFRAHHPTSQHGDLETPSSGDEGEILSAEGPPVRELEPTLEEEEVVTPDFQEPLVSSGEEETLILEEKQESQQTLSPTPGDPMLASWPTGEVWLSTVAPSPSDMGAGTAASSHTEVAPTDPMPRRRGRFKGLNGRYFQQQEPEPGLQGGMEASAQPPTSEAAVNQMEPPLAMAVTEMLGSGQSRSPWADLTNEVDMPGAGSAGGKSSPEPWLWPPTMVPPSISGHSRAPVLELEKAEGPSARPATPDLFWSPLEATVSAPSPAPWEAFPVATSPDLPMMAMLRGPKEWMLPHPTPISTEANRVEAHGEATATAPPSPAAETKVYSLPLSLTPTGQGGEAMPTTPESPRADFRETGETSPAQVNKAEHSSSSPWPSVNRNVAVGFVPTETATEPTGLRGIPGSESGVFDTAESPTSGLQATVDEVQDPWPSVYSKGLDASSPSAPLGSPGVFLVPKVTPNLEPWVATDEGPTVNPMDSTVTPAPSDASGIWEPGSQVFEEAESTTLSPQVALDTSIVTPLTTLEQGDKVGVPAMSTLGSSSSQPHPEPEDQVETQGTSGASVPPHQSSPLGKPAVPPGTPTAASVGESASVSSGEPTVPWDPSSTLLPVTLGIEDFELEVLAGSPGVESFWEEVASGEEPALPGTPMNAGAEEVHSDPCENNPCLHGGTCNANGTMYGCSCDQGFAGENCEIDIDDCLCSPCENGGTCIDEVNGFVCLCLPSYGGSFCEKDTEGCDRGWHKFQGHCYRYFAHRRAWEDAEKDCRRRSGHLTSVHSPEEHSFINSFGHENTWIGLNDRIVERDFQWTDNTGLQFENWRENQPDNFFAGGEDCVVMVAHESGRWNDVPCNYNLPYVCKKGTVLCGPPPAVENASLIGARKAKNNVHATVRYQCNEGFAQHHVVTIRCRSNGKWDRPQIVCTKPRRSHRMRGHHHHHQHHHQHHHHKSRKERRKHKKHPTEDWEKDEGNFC
Sequence of Regenerating Gene IV (Homo sapiens), Q9BYZ8 (Q9BYZ8 whole entry, looked up): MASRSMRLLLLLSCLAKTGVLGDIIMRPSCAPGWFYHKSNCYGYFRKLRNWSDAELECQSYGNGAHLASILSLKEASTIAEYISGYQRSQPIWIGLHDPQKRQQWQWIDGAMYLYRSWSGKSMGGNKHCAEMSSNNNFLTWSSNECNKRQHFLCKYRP
Sequence of Avaren (Actinomycete K97) (chain, as listed by the source): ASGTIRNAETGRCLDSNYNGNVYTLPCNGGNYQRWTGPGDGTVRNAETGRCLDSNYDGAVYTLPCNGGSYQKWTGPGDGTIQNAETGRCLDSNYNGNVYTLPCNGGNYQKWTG
Sequence of wLAT-1A (Homo sapiens), Q01650 (Q01650 whole entry): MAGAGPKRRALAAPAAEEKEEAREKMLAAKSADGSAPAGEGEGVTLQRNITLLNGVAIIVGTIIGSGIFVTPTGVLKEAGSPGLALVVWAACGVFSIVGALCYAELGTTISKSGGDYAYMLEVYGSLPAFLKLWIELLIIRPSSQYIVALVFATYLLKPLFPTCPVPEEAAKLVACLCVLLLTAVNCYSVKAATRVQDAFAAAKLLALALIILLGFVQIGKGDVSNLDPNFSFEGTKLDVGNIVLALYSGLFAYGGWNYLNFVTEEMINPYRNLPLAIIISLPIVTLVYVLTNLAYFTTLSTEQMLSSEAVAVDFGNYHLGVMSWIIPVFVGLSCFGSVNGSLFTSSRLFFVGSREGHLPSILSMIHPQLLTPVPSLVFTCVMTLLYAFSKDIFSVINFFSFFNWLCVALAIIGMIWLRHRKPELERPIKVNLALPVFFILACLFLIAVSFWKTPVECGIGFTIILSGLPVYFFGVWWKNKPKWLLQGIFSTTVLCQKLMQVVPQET
Sequence of SRLC (Mus musculus), Q8VIF6 (Q8VIF6 other isoform, or with tags, fused parts or gaps): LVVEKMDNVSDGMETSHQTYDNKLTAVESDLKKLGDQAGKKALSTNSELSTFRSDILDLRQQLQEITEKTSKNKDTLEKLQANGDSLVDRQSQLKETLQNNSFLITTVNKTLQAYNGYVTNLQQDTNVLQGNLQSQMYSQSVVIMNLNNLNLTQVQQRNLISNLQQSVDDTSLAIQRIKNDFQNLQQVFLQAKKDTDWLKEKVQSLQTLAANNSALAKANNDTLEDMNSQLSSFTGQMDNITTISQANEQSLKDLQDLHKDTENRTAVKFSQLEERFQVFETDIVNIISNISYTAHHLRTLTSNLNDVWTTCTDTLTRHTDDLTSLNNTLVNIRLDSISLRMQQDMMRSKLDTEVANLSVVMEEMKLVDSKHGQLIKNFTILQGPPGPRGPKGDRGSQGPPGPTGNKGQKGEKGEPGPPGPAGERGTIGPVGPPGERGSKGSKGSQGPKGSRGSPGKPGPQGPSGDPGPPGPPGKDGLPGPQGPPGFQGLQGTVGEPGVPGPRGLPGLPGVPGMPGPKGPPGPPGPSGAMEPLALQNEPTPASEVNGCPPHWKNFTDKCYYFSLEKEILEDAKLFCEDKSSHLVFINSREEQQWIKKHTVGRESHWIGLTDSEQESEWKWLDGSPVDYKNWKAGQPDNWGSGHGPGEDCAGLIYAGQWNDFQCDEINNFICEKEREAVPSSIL
Sequence of Aggrecan (Rattus norvegicus), NP_071526 (chain, as listed by the source): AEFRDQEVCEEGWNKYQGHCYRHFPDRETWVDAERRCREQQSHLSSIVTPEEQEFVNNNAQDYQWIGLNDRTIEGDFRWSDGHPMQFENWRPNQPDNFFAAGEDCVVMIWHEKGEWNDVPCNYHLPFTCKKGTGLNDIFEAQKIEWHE
Sequence of 6RG (Lolium perenne) (chain, as listed by the source): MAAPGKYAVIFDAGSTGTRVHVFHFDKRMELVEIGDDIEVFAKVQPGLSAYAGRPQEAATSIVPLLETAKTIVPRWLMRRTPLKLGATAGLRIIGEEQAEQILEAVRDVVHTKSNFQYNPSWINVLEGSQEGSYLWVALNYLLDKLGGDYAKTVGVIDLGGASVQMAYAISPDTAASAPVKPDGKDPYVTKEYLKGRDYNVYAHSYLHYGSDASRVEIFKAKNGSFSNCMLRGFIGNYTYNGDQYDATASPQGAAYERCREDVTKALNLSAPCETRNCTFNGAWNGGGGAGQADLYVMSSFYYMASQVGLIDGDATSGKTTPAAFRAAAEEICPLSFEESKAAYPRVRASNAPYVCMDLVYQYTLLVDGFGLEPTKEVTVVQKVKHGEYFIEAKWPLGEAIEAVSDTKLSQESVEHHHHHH
Sequence of 6RG (Lolium perenne), B9U140 (B9U140 entry or part of it): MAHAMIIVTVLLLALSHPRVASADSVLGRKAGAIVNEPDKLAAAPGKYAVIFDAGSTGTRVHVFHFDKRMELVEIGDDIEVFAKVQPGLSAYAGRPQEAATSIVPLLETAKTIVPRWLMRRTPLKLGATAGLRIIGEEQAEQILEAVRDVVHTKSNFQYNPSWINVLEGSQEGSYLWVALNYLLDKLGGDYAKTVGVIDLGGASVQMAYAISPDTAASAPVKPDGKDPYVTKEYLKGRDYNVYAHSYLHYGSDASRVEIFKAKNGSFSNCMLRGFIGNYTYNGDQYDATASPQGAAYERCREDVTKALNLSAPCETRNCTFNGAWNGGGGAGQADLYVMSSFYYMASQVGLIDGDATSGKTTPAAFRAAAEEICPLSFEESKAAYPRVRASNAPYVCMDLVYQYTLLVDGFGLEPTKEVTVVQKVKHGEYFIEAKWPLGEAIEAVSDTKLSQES
Sequence of CHT (Homo sapiens) (chain, as listed by the source): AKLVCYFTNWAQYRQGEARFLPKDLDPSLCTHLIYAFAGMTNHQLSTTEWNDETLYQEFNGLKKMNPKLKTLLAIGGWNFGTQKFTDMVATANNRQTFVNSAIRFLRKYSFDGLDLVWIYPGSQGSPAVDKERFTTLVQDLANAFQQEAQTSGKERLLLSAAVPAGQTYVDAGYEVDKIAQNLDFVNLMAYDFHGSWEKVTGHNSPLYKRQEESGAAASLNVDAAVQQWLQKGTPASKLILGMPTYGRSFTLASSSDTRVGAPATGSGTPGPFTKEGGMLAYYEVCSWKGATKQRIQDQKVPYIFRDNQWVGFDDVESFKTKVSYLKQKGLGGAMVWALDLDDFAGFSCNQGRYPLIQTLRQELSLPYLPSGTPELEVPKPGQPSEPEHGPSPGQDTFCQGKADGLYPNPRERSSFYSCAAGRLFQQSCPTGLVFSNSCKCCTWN

Regarding Siglec-8 (Homo sapiens), Q9NYZ4, the “glycan array binding signal (z-score)” value in [1] was 0.321; in assay [2] it was 0.483; in assay [3], 0.455; in assay [4], -0.209; in assay [5] (mutation: R125K), -0.502; in [6], -0.099. In addition, the “glycan array binding signal (z-score)” value was -0.178 in the assay with Gal(b1-6)Gal, -0.117 with Gal(b1-6)Gal (mutation: R125K) and 0.076 with Gal3S(b1-3)GalNAc.
Turning to CHI3L1 (Homo sapiens), P36222, the “glycan array binding signal (z-score)” value is -0.106 in assay [4]; -0.141 in [7]; -0.122 in the assay on Gal(b1-4)GlcNAc; -0.093 in the assay with Gal3S(b1-4)GlcNAc6S; 0.706 in the assay on Gal3S(b1-4)GlcNAc.
Consider Aggrecan (Rattus norvegicus), NP_071526, for which the “glycan array binding signal (z-score)” value in assay [8] was -0.184.
On to Neurocan (Homo sapiens), O14594, for which the results for the “glycan array binding signal (z-score)” value (in assay [4]; in assay [9]; with Gal(b1-4)Glc) were -0.263, -0.779 and -0.551, respectively.
As to CHT (Homo sapiens), the “glycan array binding signal (z-score)” value in [10] (mutation: D138V, E140I) was -0.115.
In the case of PILRa (Mus musculus), Q2YSF3, the results for the “glycan array binding signal (z-score)” value in assay [5], in assay [7] and in assay [10] were -0.283, -0.231 and -0.218, respectively.
As to PILRb (Mus musculus), Q2YSF2, the “glycan array binding signal (z-score)” value in [8] was -0.023.
Regarding 6RG (Lolium perenne), in assay [9], the “glycan array binding signal (z-score)” value was -0.329.
On to SRLC (Mus musculus), Q8VIF6, for which the “glycan array binding signal (z-score)” value in assay [10] was -0.239; in [11] it was -0.081.
Take “Regenerating Gene IV (Homo sapiens), Q9BYZ8”: the “glycan array binding signal (z-score)” value in [12] was 1.48; in [6], 0.244.
C3b (Homo sapiens), P01024: the “glycan array binding signal (z-score)” value in the assay with Gal3S(b1-3)GlcNAc worked out at 1.05.
As for Avaren (Actinomycete K97), the “glycan array binding signal (z-score)” value in assay [3] is -0.016; in the assay on Gal3S(b1-3)GalNAc it was -0.121.
As to wLAT-1A (Homo sapiens), Q01650, the “glycan array binding signal (z-score)” value in [13] is -0.343; in assay [10], 0.12.
In the case of MpAFP RI GFP (Marinomonas primoryensis), the “glycan array binding signal (z-score)” value in assay [10] was -0.359; in the assay on Gal(b1-6)Gal, -0.336; in the assay on Gal3S(b1-3)GlcNAc it was -0.429.
As to 6RG (Lolium perenne), B9U140, in the assay on Gal3S(b1-4)GlcNAc6S, the “glycan array binding signal (z-score)” value turned out to be 0.775.
